Only some compounds are listed: those with a hit (about 7.4% of all), similar ones and a draw of the others.
SNCA expr inhib – Primary qHTS assay for inhibitors of alpha-synuclein gene (SNCA) expression; HEK-293 SNCA-luciferase knock-in, luminescence, 24 h; Potency, µM (series often up to 57.2 µM), for inactives: at the top dose activity change, negative = inhibition, actives largely listed as inhibitors; hit rate 0.17% among 140,000; AID 1671194, 2021;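 further: plate controls were DMSO cells for no effect and cell-free wells for full effect; nearly all actives have a fitted effect of over 45% in size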
FLuc inh – Firefly luciferase inhibition profiling of diverse chemical library using quantitative high-throughput screening; Potency, µM (titrated, usually from 115 µM), most hits filed as inhibitors; AID 1347043, 2019; hit rate 2.5% among 76,000; purified P. pyralis luciferase, luminescence, biochemical; Luciferin 4-monooxygenase (Photinus pyralis), P08659; further: on the % scale 0 is the no-effect control and ±100 the full control effect; nearly all actives have a fitted effect of over 65% in size
Target sequence (P08659 whole entry, looked up): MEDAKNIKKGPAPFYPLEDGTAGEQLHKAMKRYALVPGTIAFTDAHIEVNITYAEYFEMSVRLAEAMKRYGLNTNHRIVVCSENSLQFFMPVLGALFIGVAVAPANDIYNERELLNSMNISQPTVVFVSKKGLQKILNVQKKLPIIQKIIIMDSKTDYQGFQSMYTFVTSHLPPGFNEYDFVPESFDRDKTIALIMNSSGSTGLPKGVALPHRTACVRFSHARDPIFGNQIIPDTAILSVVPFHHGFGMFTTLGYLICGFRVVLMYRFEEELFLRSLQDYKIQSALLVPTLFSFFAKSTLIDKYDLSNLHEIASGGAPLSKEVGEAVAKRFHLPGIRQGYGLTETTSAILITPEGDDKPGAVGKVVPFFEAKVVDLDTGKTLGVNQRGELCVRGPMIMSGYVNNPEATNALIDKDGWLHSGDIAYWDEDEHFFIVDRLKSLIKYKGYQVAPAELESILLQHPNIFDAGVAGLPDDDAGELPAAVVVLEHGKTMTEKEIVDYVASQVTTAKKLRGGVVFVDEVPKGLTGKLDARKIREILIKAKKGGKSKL
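Cell-free enzyme assay, 10nM P. pyralis luciferase, luciferin and ATP each at 10uM. Inhibition profiled over a 6-point titration, read as luminescence.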
3T3 cytotox – Cytotoxic Profiling in NIH 3T3 Cell Line of Diverse Libraries Using Quantitative High-Throughput Screening. AID 1345082, 2018. Potency, µM (highest dose often 96.7 µM), without a hit: at the highest dose activity change, negative = cytotoxicity, actives largely listed as inhibitors. NIH 3T3 viability, CellTiter-Glo ATP luminescence, 48-72 h. hit rate 4.3% among 94,000; further: on the % scale 0 is the no-effect control and ±100 the full control effect; nearly all actives have a fitted effect of over 55% in size
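ATP-dependent luminescence (CellTiter-Glo) served as the viability signal for NIH 3T3 cells treated with compound for 48 or 72 hr at 37 °C.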
NPR1 antag – Natriuretic polypeptide receptor (hNpr1) antagonism - Primary qHTS | Potency, µM (top dose mostly 46.3 µM), inactives show at the top dose activity change, negative = inhibition, usual class: inhibitors | HEK293 hNpr1 GloSensor cGMP, ANP-stimulated luminescence | hit rate 1.6% among 76,000 | AID 1347048, 2019 | Atrial natriuretic peptide receptor 1 (Homo sapiens), P16066; calls by dose curve; further: on the % scale 0 is the no-effect control and ±100 the full control effect; nearly all actives have a fitted effect of over 60% in size
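Compound pre-incubated 30 min at room temperature on GloSensor-loaded HEK293 cells stably carrying hNpr1 and the pGS-40F cGMP biosensor. Stimulation uses hNppA at 0.1 nM final; luminescence is taken at baseline and 20 min post-agonist.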
HEK293 tox – Cytotoxic Profiling in HEK 293 Cell Line of Diverse Libraries Using Quantitative High-Throughput Screening. HEK 293 viability, ATP luminescence (CellTiter-Glo), 48-72 h. Potency, µM (series often up to 115 µM), for inactives: at the highest dose activity change, negative = cytotoxicity, usual class: inhibitors. hit rate 6.6% among 94,000. AID 1345083, 2018; further: on the % scale 0 is the no-effect control and ±100 the full control effect; nearly all actives have a fitted effect of over 60% in size
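Luminescence from cellular ATP, measured with CellTiter-Glo, indicates HEK 293 viability. Cells plated at 250 cells/well are treated with compound for 48 or 72 hr at 37 degree Celsius before reagent addition.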
HEK293 viab – GF-AFC viability counterscreen for inhibitors of alpha-synuclein gene (SNCA) expression | HEK-293-SNCA-luc viability, GF-AFC fluorescence, 24 h | Potency, µM (series often up to 57.1 µM), inactives show at the top dose activity change, negative = cytotoxicity, usual class: cytotoxic | hit rate 0.12% among 150,000 | AID 1671193, 2021;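 further: 0% = DMSO-treated cells and -100% = medium-only wells without cells; nearly all actives have a fitted effect of over 30% in size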
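Cytotoxicity counterscreen: after 24 h compound treatment of genome-edited SNCA-luciferase HEK-293 cells, live-cell protease substrate GF-AFC read by fluorescence after 30 min; activity scaled between DMSO (0%) and medium-only (-100%), curves Hill-fitted.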
Npr1 antag conf – Natriuretic polypeptide receptor (hNpr1) antagonism - Confirmation | shares compounds with NPR1 antag | HEK293 hNpr1 cGMP GloSensor luminescence, ANP-stimulated | Potency, µM (highest dose often 57.6 µM), without a hit: at the top dose activity change, negative = inhibition, hits mostly inhibitors | hit rate 76% among 1,400 | AID 1347044, 2019; calls by dose curve; further: nearly all actives have a fitted effect of over 70% in size
NPR2 antag – Natriuretic polypeptide receptor (hNpr2) antagonism - Subtype selectivity assay. shares compounds with NPR1 antag. HEK293 hNpr2 GloSensor cGMP luminescence, CNP-stimulated. Potency, µM (titrated, usually from 57.6 µM), for the others: top-dose activity change, negative = inhibition, usual class: inhibitors. hit rate 67% among 1,400; calls by dose curve; further: nearly all actives have a fitted effect of over 70% in size
FLuc inh counter – Natriuretic polypeptide receptor (hNpr1) antagonism - Confirmation firefly luciferase (FLuc) inhibition counterscreen; shares compounds with NPR1 antag; purified FLuc enzyme, luminescence, Km substrate; Potency, µM (series often up to 57.6 µM), for inactives: top-dose activity change, negative = inhibition, usual class: inhibitors; hit rate 0.7% among 1,400; AID 1347047, 2019; further: 0% is about no effect
GloSensor cGMP – Natriuretic polypeptide receptor (hNpr1) antagonism - Counterscreen GloSensor control cell line; shares compounds with NPR1 antag; HEK293 GloSensor cGMP, SNP-stimulated, luminescence; Potency, µM (top dose mostly 57.6 µM), inactives show top-dose activity change, negative = inhibition, usual class: inhibitors; hit rate 69% among 1,400; calls by dose curve; further: on the % scale 0 is the no-effect control and ±100 the full control effect; nearly all actives have a fitted effect of over 70% in size
An asterisk follows results filed as active; i = inactive; ? = inconclusive; nt = not tested or not shown; [ ] = dose if it differs, or a comment. Unless noted, the call rests on the fitted dose curve; in most records, active means well fitted curve in the direction sought with a large enough effect; inconclusive means small, poorly fitted or top-dose-only effect, or another doubt; inactive means no such curve, though single readings can be large; an effect the other way counts as inactive or inconclusive. Potency means the concentration at half of the fitted maximal effect.

SMILES | SNCA expr inhib | FLuc inh | 3T3 cytotox | NPR1 antag | HEK293 tox | HEK293 viab | Npr1 antag conf | NPR2 antag | FLuc inh counter | GloSensor cGMP
Cc1nc(C)c(CC(=O)N2CCCC(C)(Cc3ccc4c(c3)OCO4)C2)s1 (stereo not given) | -15% | i | -28% | 14µM* | 28µM* | 1% | 19µM* | 22µM* | 0% | 17µM*
CC1Oc2ccc(NC(=O)Cc3cccs3)cc2CN(Cc2ccc(Cl)cc2)C1=O (stereo not given) | ? | i | 40µM* | 14µM* | ? | ? | 27µM* | 27µM* | 3% | 24µM*
CC(C)c1nc(-c2ccc(OC3CCN(C(=O)c4cc(F)ccc4F)C3)cc2)no1 (stereo not given) | -13% | i | ? | 11µM* | 20µM* | -19% | 11µM* | 14µM* | 1% | 11µM*
COc1cccc(N2C(=O)NC(=NC3CCCC3)C23CCCN(Cc2ccc(N(C)C)cc2)C3)c1 (stereo not given) | ? | nt | ? | nt | ? | -13% | nt | nt | nt | nt
COc1ccc(-c2noc(CC3CCN(C(=O)Cc4ccc(OC)c(Cl)c4)CC3)n2)cc1 | 3% | i | ? | 13µM* | ? | -1% | 24µM* | 24µM* | 0% | 17µM*
C=C1C(=O)OC2/C=C(\C)CC/C=C(\C)CC(OC(C)=O)C12 (stereo not given) | nt | nt | nt | nt | nt | 34% | nt | nt | nt | nt
O=C(N[C@H]1CCN2C(=O)c3cc(-c4ccc(F)cc4F)ccc3NC(=O)[C@H]12)c1cccs1 | -14% | i | ? | -23% | ? | -28% | ? | ? | ? | -23%
CN(C)C(=O)c1ccnc(-c2nnc3ccc(NC4CCCCC4)nn23)c1 | 19%[87.6 µM] | i | ? | 4%[70.6 µM] | 1%[172 µM] | 8%[87.6 µM] | nt | nt | nt | nt
O=C1NC2(CCN(Cc3ccc(OC(F)(F)F)cc3)C2)OCc2ccccc21 (stereo not given) | -22% | i | -18% | ? | 79µM* | 4% | 22µM* | 22µM* | 2% | 17µM*
O=C1NC2(CCN(C(=O)c3ccccn3)CC2)COc2ccccc21 | 1%[87.6 µM] | i | 3%[138 µM] | ? | -15%[172 µM] | 4%[87.6 µM] | ? | 25µM* | -14%[86.2 µM] | 12%[86.2 µM]
Cc1ccc(C(=O)N2CCC(Cc3nc(-c4ccccc4)no3)CC2)cn1 | -11% | i | ? | 6.3µM* | ? | -28% | 4.8µM* | 5.4µM* | 23% | 4.3µM*
O=C1NC2(CCN(CC3CC3)CC2)COc2ccccc21 | -26%[87.6 µM] | i | ? | 5%[70.6 µM] | ? | -5%[87.6 µM] | nt | nt | nt | nt
CCc1noc([C@@H]2CC(F)(F)CN2C(=O)c2ccc(F)cn2)n1 | 1% | i | -1% | 4% | -2% | -2% | nt | nt | nt | nt
O=C(CCC1CCCC1)N1CCC(Cc2nc(C3CCOCC3)no2)CC1 | -23% | i | ? | 10µM* | ? | 6% | 12µM* | 17µM* | 5% | 12µM*
Cc1cc(F)ccc1NC(=O)c1cc2n(n1)CC(c1ccc(Br)cc1)OC2 (stereo not given) | 0% | i | -29% | ? | 79µM* | 10% | ? | ? | 1% | ?
COCc1cc(N2CCC(c3cccc(OC)c3OC)C2)ncn1 (stereo not given) | -13% | i | ? | 3.2µM* | ? | -3% | 3.1µM* | 4.8µM* | -2% | 3.1µM*
COc1ccc(C(=O)NC2CCCN(c3cc(-c4ccc(Cl)cc4)[nH]n3)C2)c(C)c1 (stereo not given) | -6% | i | -28% | ? | -29% | 0% | ? | ? | -2% | ?
Fc1ccc(CNc2cc3c(cn2)CN(Cc2ccncc2)CCN3)cc1 | ? | i | -43%[138 µM] | 2%[70.6 µM] | -51%[172 µM] | -18%[87.6 µM] | nt | nt | nt | nt
Cn1nccc1CCC(=O)N[C@@H]1CCOC[C@H]1Oc1ccccn1 | 10% | i | -3% | 6% | 3% | 4% | nt | nt | nt | nt
CC(=O)N1CCC(NC[C@H]2COCc3nc4cc(C)ccc4n32)CC1 | -28%[87.6 µM] | i | -3%[138 µM] | 1%[70.6 µM] | -4%[172 µM] | -2%[87.6 µM] | nt | nt | nt | nt
O=C(CN1C(=O)NC2(CCOCC2)C1=O)NCc1ccc2c(c1)OCO2 | -20% | i | 0% | -3% | 1% | -1% | nt | nt | nt | nt
Cc1ncoc1C(=O)N1CCC(c2noc(-c3ccncc3)n2)C1 (stereo not given) | 23% | i | 1% | -6% | -15% | 2% | nt | nt | nt | nt
O=C(N[C@H]1CO[C@H]2[C@@H]1OC[C@@H]2Nc1nccc(C2CCCC2)n1)c1ccccc1 | 1%[87.6 µM] | i | -46%[174 µM] | 28µM* | 63µM* | ? | 35µM* | 35µM* | -7%[86.2 µM] | 40µM*
CCc1noc(CC2CCOC3(CCN(S(=O)(=O)c4cccc(Cl)c4)CC3)C2)n1 (stereo not given) | -19% | i | ? | 10µM* | ? | 2% | 22µM* | ? | -2% | 22µM*

Compound activity: PubChem, National Center for Advancing Translational Sciences (NCATS)
